Assay [1] relates to TAB165. Put plainly: qHTS profiling for inhibitors of Plasmodium falciparum proliferation (AID 504749). Note: nearly all actives have a fitted effect of over 60% in size. Particulars: P. falciparum in erythrocytes, SYBR Green DNA, 72 h; series mostly up to 28.7 µM. Summed up: (§1)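 Three-day growth assay of blood-stage parasites in erythrocytes (0.3% parasitemia, 2.5% hematocrit) at 37 C, 5% CO2, quantified by SYBR Green DNA staining after overnight detergent lysis.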
A general note: qHTS replaces the single test concentration by a dilution series.

The test system of assay [2] is HaCat. Put plainly: Cytotoxic Profiling of Annotated Libraries Using Quantitative High-Throughput Screening (AID 1296008). For max response: % is set by controls: 0 for no effect and ±100 for the full control effect. Note: nearly all actives have a fitted effect of over 60% in size. Particulars: Five cell lines viability, CellTiter-Glo ATP luminescence, 48-72 h; max response: stronger effect = lower value. Summed up:
(§2)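 Cytotoxicity was measured as CellTiter-Glo ATP luminescence, read after 10 min at room temperature. Compound treatment of the cells lasted 48 or 72 hr at 37 degrees Celsius in a qHTS format.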
On the technique in general: ATP-based viability assays read luminescence as a measure of living cells.

Assay [3] deals with KB-3-1. The assay is described as above. Particulars: Five cell lines viability, CellTiter-Glo ATP luminescence, 48-72 h; max response: stronger effect = lower value. The procedure, abridged:
as §2

Assay [4] concerns HACAT. Put plainly: qHTS assay to identify novel small-molecules to repurpose for Merkel cell carcinoma treatment (AID 1296009). Note: nearly all actives have a fitted effect of over 60% in size. Particulars: MCC and control cell lines, CellTiter-Glo viability, 72 h; at 44.8 µM (top of the series) unless noted. The procedure, abridged: (§3)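 After compound transfer in DMSO, plates were kept 72 hr at 37 degree celsius. Luminescent ATP signal from CellTiter-Glo served as viability measure, normalized against DMSO and no-cell controls.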

Assay [5] deals with MCC-13. The assay is described as above. The conditions noted are these: MCC and control cell lines, CellTiter-Glo viability, 72 h; series mostly up to 46 µM. Summed up: as §3
For assay [6], the system named is MCC-26. The description is as above. The conditions noted are these: MCC and control cell lines, CellTiter-Glo viability, 72 h; series mostly up to 46 µM. Summed up: as §3
Assay [7] concerns MKL-1. Described as above. Particulars: MCC and control cell lines, CellTiter-Glo viability, 72 h; series mostly up to 46 µM. The procedure, abridged: as §3
The subject of assay [8] is MKL-2. The assay is described as above. Particulars: MCC and control cell lines, CellTiter-Glo viability, 72 h; series mostly up to 46 µM. Summed up: as §3
Assay [9] deals with UISO. The description is as above. The conditions noted are these: MCC and control cell lines, CellTiter-Glo viability, 72 h; series mostly up to 46 µM. Summed up: as §3
The subject of assay [10] is WaGa. The assay is described as above. The conditions noted are these: MCC and control cell lines, CellTiter-Glo viability, 72 h; series mostly up to 46 µM. Summed up: as §3
In assay [11] the test system is C33A. Put plainly: Primary qHTS to identify gynecologic anti-cancer compounds using libraries of approved drugs and bioactive compounds (AID 1345084). Note: nearly all actives have a fitted effect of over 55% in size. Particulars: Gynecologic cancer cell panel viability, ATPlite luminescence, 48 h; series mostly up to 57.5 µM. Summed up:
(§4)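 In this quantitative HTS, cell killing is estimated from loss of ATP-dependent luciferase light. Cells see five compound concentrations over a 48 h exposure.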

Assay [12] concerns CAOV3. Described as above. Particulars: Gynecologic cancer cell panel viability, ATPlite luminescence, 48 h; series mostly up to 57.5 µM. Summed up: as §4
In assay [13] the test system is CASKI. The description is as above. The conditions noted are these: Gynecologic cancer cell panel viability, ATPlite luminescence, 48 h; series mostly up to 57.5 µM. Summed up: as §4
Assay [14] concerns Es-2. The description is as above. Particulars: Gynecologic cancer cell panel viability, ATPlite luminescence, 48 h; series mostly up to 57.5 µM. The procedure, abridged: as §4
In assay [15] the test system is HEK293. Description: Cytotoxic Profiling of Annotated Libraries Using Quantitative High-Throughput Screening (AID 1296008). For max response: % is set by controls: 0 for no effect and ±100 for the full control effect. Note: nearly all actives have a fitted effect of over 60% in size. The conditions noted are these: Five cell lines viability, CellTiter-Glo ATP luminescence, 48-72 h; max response: stronger effect = lower value. Summed up: as §2
In assay [16] the test system is W2. Put plainly: qHTS profiling for inhibitors of Plasmodium falciparum proliferation (AID 504749). Note: nearly all actives have a fitted effect of over 60% in size. The conditions noted are these: P. falciparum in erythrocytes, SYBR Green DNA, 72 h; series mostly up to 28.7 µM. Summed up:
as §1

The test system of assay [17] is NIH3T3. Put plainly: Cytotoxic Profiling of Annotated Libraries Using Quantitative High-Throughput Screening (AID 1296008). For max response: % is set by controls: 0 for no effect and ±100 for the full control effect. Note: nearly all actives have a fitted effect of over 60% in size. Particulars: Five cell lines viability, CellTiter-Glo ATP luminescence, 48-72 h; max response: stronger effect = lower value. The procedure, abridged:
as §2

Assay [18] has as its system CRL-7250. The description is as above. Particulars: Five cell lines viability, CellTiter-Glo ATP luminescence, 48-72 h; max response: stronger effect = lower value. The procedure, abridged: as §2
For assay [19], the system named is HEK293T. Description: qHTS assay to identify novel small-molecules to repurpose for Merkel cell carcinoma treatment (AID 1296009). Note: nearly all actives have a fitted effect of over 60% in size. The conditions noted are these: MCC and control cell lines, CellTiter-Glo viability, 72 h; at 44.8 µM (top of the series) unless noted. Summed up:
as §3

Assay [20] deals with NIH3T3. The assay is described as above. The conditions noted are these: MCC and control cell lines, CellTiter-Glo viability, 72 h; at 44.8 µM (top of the series) unless noted. The procedure, abridged:
as §3

Inconclusive results are not listed. Values without a mark were called inactive. Active and inactive are the calls of the source. Calls come from the whole dose curve; as a rule, active = well fitted curve in the direction sought with a large enough effect; inconclusive = small, poorly fitted or top-dose-only effect, or another doubt; inactive = no such curve, though single readings can be large; an effect the other way counts as inactive or inconclusive.
Potency is the fitted concentration of half-maximal effect.

As to `NC(=O)C(=O)N/N=C/c1ccc([N+](=O)[O-])o1`, the Potency result in assay [1], in assay [5], in assay [6], in [11], in [12] and in assay [13] was “inactive” throughout. The Potency result in [14] is “inactive”. Also, the molecule was classed as inactive in assay [2] and in [4]. Also, in assay [3], the max response was 30.2%. For the same molecule, the Potency in [7] is 26.6 µM (active); in assay [8], 7.5 µM (active); in assay [9], 29.9 µM (active); in assay [10], 15 µM (active).

Consider `CCCCCCCCCCCCCCCC[N+](C)(C)CCN(Cc1ccc(OC)cc1)c1ncccn1`, for which the Potency in assay [15] was 9.44 µM (active); in assay [7], 5.96 µM (active); in assay [8], 2.37 µM (active); in assay [9], 10.6 µM (active); in assay [10], 16.8 µM (active); in assay [12], 17.8 µM (active). For the same molecule, the max response in [3] is -4.99%.

In the case of `COc1ccc(CCN2CCC(Nc3nc4ccccc4n3Cc3ccc(F)cc3)CC2)cc1`, the Potency in assay [1] was 2.82 µM (active); in assay [16], 3.01 µM (active); in assay [15] it was 9.44 µM (active); in assay [17] it was 4.73 µM (active); in assay [5], 23.7 µM (active); in [8] it was 13.3 µM (active). In addition, the Potency in [10] is 21.1 µM (active).

Turning to `CCCCOc1ccc(C(=O)CCN2CCCCC2)cc1`, the Potency result in [1], in assay [5], in assay [6], in assay [11] and in assay [13] was “inactive” in each case. In addition, the outcome in assay [2] and in assay [4] was inactive. Also, the max response in assay [3] is 0.445%; in [17], -2.83%. The Potency in [7] was 9.44 µM (active); in assay [8], 2.66 µM (active); in assay [10], 23.7 µM (active).

For the molecule `C[C@@H](CN(C)C)CN1c2ccccc2Sc2ccccc21`, the Potency entry in assay [1], in assay [5], in assay [6], in assay [9], in assay [10] and in assay [11] was “inactive” in each case. In addition, the Potency entry in assay [12], in [13] and in [14] was “inactive” throughout. Besides, the max response in [2] was -0.198%; in assay [3] it was -9.85%; in [17] it was -1.51%. In addition, in [8], the Potency is 23.7 µM (active).

In the case of `CCCOC(C(=O)OC1CCN(C)CC1)(c1ccccc1)c1ccccc1`, in [16], the Potency is 6.01 µM (active). Also, the max response in [18] is -3.11%; in [2], -26.2%; in assay [17], 4.34%. Besides, the Potency entry in [5], in assay [6], in [7], in assay [9], in [11] and in [12] was “inactive” in each case. Moreover, the Potency result in assay [13] and in [14] was “inactive” in each case.

With `CC(C)=CCC1C(=O)N(c2ccccc2)N(c2ccccc2)C1=O`, the max response in assay [18] is -25.1%; in assay [3] it was -9.06%; in assay [17] it was -29%. Moreover, the Potency entry in assay [5], in assay [6], in assay [11], in assay [13] and in assay [14] was “inactive” each time. Moreover, the Potency in assay [8] is 13.3 µM (active).

Regarding `CC(=O)OCC(=O)[C@@]12N=C(C)O[C@@H]1C[C@H]1[C@@H]3CCC4=CC(=O)C=C[C@]4(C)[C@H]3[C@@H](O)C[C@@]12C`, the molecule was called inactive in assay [15], in [2], in [4] and in assay [19]. Also, the max response was 7.15% in assay [3] and -1.08% in assay [17]. For the same molecule, the Potency result in assay [5], in [6], in assay [7], in assay [8], in assay [9] and in assay [10] was “inactive” throughout. For the same molecule, the Potency result in [11], in assay [13] and in [14] was “inactive” in each case.

Consider `CC(=O)Nc1c(I)cc(I)c(C(=O)O)c1I`, for which the Potency entry in assay [1], in assay [16], in assay [5], in assay [6], in assay [7] and in assay [8] was “inactive” in each case. Further, the Potency entry in assay [9], in assay [10], in [11], in assay [12], in [13] and in [14] was “inactive” throughout. Moreover, the max response in [2] is 4.29%; in assay [3], -17.1%. In addition, the result in assay [17] and in assay [20] was inactive.

`CN=C(NC#N)NCCSCc1csc(N=C(N)N)n1`: the Potency result in assay [1], in [16], in [5], in assay [6], in assay [7] and in [8] was “inactive” throughout. Also, the Potency entry in assay [9], in assay [10], in assay [11], in [13] and in assay [14] was “inactive” each time. Further, the max response in assay [18] was 1.65%; in assay [2], 3.38%; in assay [17], 4.93%.

Turning to `O=C(CCCN1CCC(O)(c2ccc(Br)cc2)CC1)c1ccc(F)cc1`, in assay [16], the Potency was 1.44 µM (active). Moreover, the max response is 2.7% in [18], -2.82% in assay [2] and 3.87% in assay [3]. In addition, the Potency result in assay [6], in assay [7], in assay [8], in assay [11], in [13] and in assay [14] was “inactive” throughout.

Regarding `CCN(CC)C(=O)/C(C#N)=C/c1cc(O)c(O)c([N+](=O)[O-])c1`, the Potency result in assay [16], in assay [5], in [6], in assay [11], in assay [12] and in assay [13] was “inactive” in each case. Further, in assay [14], the Potency entry is “inactive”. The max response was -12.8% in assay [15], -5.03% in [2] and 3.63% in assay [3].

Take `O=C(COc1ccc(Cl)cc1)N1CCN(Cc2ccc3c(c2)OCO3)CC1`: the Potency entry in assay [1], in assay [16], in [5], in [6], in [7] and in [9] was “inactive” each time. The Potency entry in [11], in assay [12], in assay [13] and in assay [14] was “inactive” in each case. Also, the figures for the max response in assay [18], in assay [3] and in [17] were -27.2%, -11.1% and 0.953%, respectively.

`COc1c(C)c2c(c(O)c1C/C=C(\C)CCC(=O)O)C(=O)OC2`: the Potency in assay [1] is 1.58 µM (active); in assay [16], 2.56 µM (active); in [15], 0.944 µM (active); in assay [17] it was 1.68 µM (active); in assay [10], 0.531 µM (active); in [14], 2.82 µM (active). Moreover, the max response in assay [3] was -17.8%. Further, the Potency result in [12] was “inactive”.

Consider `Cc1c(C)n(CCN(C)C)c2ccc(C(=O)OCCN(C)C)cc12`, for which the Potency result in assay [1], in assay [5], in assay [6], in assay [7], in assay [8] and in assay [9] was “inactive” in each case. For the same molecule, the Potency result in [11], in assay [13] and in assay [14] was “inactive” in each case. In addition, the molecule was called inactive in assay [2] and in assay [4]. Besides, the max response in assay [3] is 2.08%. Also, the Potency in [17] was 7.5 µM (active).

Regarding `C#C[C@]1(O)CC[C@H]2[C@@H]3CCc4cc(OC5CCCC5)ccc4[C@H]3CC[C@@]21C`, the Potency result in assay [1], in [5], in assay [6], in [11], in assay [13] and in [14] was “inactive” each time. For the same molecule, the max response in [18] is 0.636%; in assay [3] it was -14.7%.
